In PubChem BioAssay (NCI):
Compounds without any hit were thinned out: in the full panel of roughly 83,000, 20% have a hit.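 Single-dose data. Exposure time 48 hours. Values below 10 considered active.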 A number with no mark means an inactive call. The source made the active and inactive calls.

System: MOLT-4 leukemia
Assay: NCI-60 one-dose screen, 48 h (100 = growth as untreated, 0 = no growth, -100 = all killed)
Conditions: 10 µM unless noted
Description: Growth inhibition of the MOLT-4 human tumor cell line is measured as a screen for anti-cancer activity. Cells are grown in 96 well plates and exposed to the test compound for 48 hours. Compounds are tested at a single concentration, which is 10^-5 M for most compounds. The reported endpoint is percent growth (GI% or GIPRCNT), where numbers from 0 - 100% represent growth inhibition, and numbers from -100% - 0 represent cell death. For example, a value of 40 represents 60% growth inhibition. A value of 0 means no net growth occurred over the course of the experiment. A value of -40 indicates 40% of cells at the beginning of the experiment died by the end of the experiment. A value of -100 means all cells are dead at the end of the experiment.
NCI-60 Human Tumor Cell Lines Screen was performed using the standard one-dose NCI protocol, which is described in more detail at https://dtp.cancer.gov/discovery_development/nci-60/default.htm.
Compounds with GIPRCNT values below 10 were considered active. Activity score was based on GIPRCNT using the following formula: […]
Score is 0 for GIPRCNT values of 100 or above, 50 for GIPRCNT values of 0, and 100 for GIPRCNT values of -100.

SMILES	growth
N#Cc1c(-c2ccc(Cl)cc2)nc2n[nH]c(-c3ccc(Cl)cc3)c2c1-c1ccc(C(F)(F)F)cc1	12.8%
N#Cc1ccc(C(=O)Nn2c(N)cc3ccccc3c2=O)cc1	84.6%
C=C1CC[C@@H]2[C@]3(C)COC(c4cn[nH]c4-c4ccc(Br)cc4)O[C@@H]3CC[C@@]2(C)[C@@H]1C/C=C1/C(=O)OCC1O (stereo not given in full)	2.63% (active)
Nc1nc(C(F)(F)F)cs1	112%
COc1ccc(-c2nc3cc(C)ccc3n2CC(=O)N=Nc2c(O)[nH]c3ccc(Cl)cc23)cc1	11%
Cc1ccc(-n2c(-c3cc4ccccc4nc3Cl)noc2=O)cc1	76.5%
COc1cccc(/C=C/c2nc3ccccc3c(=O)n2CC(=O)Nc2ccc(Cl)cc2)c1	90.6%
COc1ccc(-c2ccc(SCC(=O)NCCc3ccc(S(N)(=O)=O)cc3)nn2)cc1	68.2%
CN(C)c1nc(NCCNS(=O)(=O)c2ccc(C3=Nc4c(N)nc(N)nc4NC(c4ccc(F)cc4)C3)cc2)nc(Nc2ccc(F)cc2)n1 (stereo not given)	6.56% (active)
O=c1cc(-c2ccccc2)oc2cc(OCCCC[P+](c3ccccc3)(c3ccccc3)c3ccccc3)cc(O)c12	-41.7% (active)
CCN1C(=O)N(CC)C2NNC(Sc3c(C(=O)O)c4ccccc4n(C4CCCC4)c3=O)=NC21 (stereo not given)	24.1%
COc1ccc(C(SCCNCc2cc(N(C)C)ccn2)(c2ccccc2)c2ccccc2)cc1	9.51% (active)
Cc1ccc(-c2nc(C#N)c(S(=O)(=O)N3CCN(S(=O)(=O)c4ccc(Cl)cc4)CC3)o2)cc1	75.7%
CC(=O)OCC1OC(OC2C(COC(C)=O)OC(n3cc(COc4ccc5ccc(=O)oc5c4)nn3)C(OC(C)=O)C2OC(C)=O)C(OC(C)=O)C(OC(C)=O)C1OC(C)=O (stereo not given)	97%
COc1ccc(C(=O)/C=C/c2ccc(OCc3ccccc3)c(OC)c2)cc1OC	9.48% (active)
CC1=C(C(=O)c2ccccc2)C(c2cccc3ccccc23)n2c(nc3ccccc32)N1 (stereo not given)	52.3%
COc1ccc2[nH]c(O)c(N=NC(=O)COc3ccc(NC(=O)Nc4ccccc4)cc3)c2c1	77.1%
Cc1ccc2c(N)c(C(=O)Nc3ccc(-c4ccccc4)cc3)sc2n1	50.9%
COC(=O)/C=C/c1cccc2c1C(=O)NC(C)(c1cc3cc4ccccc4cc3oc1=O)N2 (stereo not given)	58.7%
CC(=O)c1cc(C(=O)c2ccccc2)n2c1ccc1ccccc12	87.6%

SMILES	growth
CCCCSc1nc(Nc2ccc(C(C)=O)cc2)c(C#N)c(-c2ccc(OC)cc2)n1	88%
COC(=O)C[C@](O)(CCCC(C)(C)O)C(=O)O[C@H]1C(OC)=C[C@@]23CCCN2CCc2cc4c(cc2[C@@H]13)OCO4	-6.36% (active)
Cn1cc(-c2nc(N)nnc2-c2c[nH]c3ccc(F)cc23)c2cccnc21	18.2%
Cc1ccccc1[C@H]1C(C(=O)c2ccc(Cl)cc2)C2(N[C@@H]1c1ccccc1)C(=O)Nc1ccc(Cl)cc12 (stereo not given in full)	-17.5% (active)
CCN(CC)c1ccc(/C=N/Nc2nc(-c3ccc(Br)cc3)cs2)c(O)c1	12.3%
COc1cc2oc(-c3cccc(C(=O)Nc4ccc(Cl)cc4)c3)cc(=O)c2c(OCCNC(=O)[C@H](CO)NC(=O)OC(C)(C)C)c1OC	5.42% (active)
CSc1ccccc1NC(=O)c1ccc2nnn(/C(C#N)=C/c3ccccn3)c2c1	-27.9% (active)
COc1cc2c(c(OC)c1OC)C(=O)CC(c1cccc(NC(=O)c3cc(NC(=O)[C@H](CO)NC(=O)OC(C)(C)C)ccc3Cl)c1)O2 (stereo not given in full)	12.5%
CC1(C)CC[C@]2(C(=O)O)CC[C@]3(C)C(=CCC4[C@@]5(C)C[C@@H](O)[C@@H]6OC(c7ccc(F)cc7)OC[C@@]6(C)C5CC[C@]43C)C2C1 (stereo not given in full)	8.69% (active)
COc1cc(NC(=O)c2cccc(C3CCc4c(cc(OC)c(OC)c4OC)O3)c2)cc(OC)c1OC (stereo not given)	11.8%
C=C1CCC2C3(C)COC(c4cccc(F)c4)OC3CCC2(C)C1C/C=C1/C(=O)OCC1O (stereo not given)	7.01% (active)
COc1cc(CNC(=O)/C=C/c2ccc3c(c2)OCO3)ccc1OCc1cn(-c2cccc(C(F)(F)F)c2)nn1	48.8%
CC1=C(C#N)C2=NNCC(c3ccccc3)=NN2C(c2ccccc2)=C1	114%
COc1ccc(-c2ccnc(SCc3cc4ccccc4[nH]c3=O)n2)cc1	11.1%
CC(C)c1ccc2c(N)c(C(=O)Nc3cccc(C(F)(F)F)c3)sc2n1	56.4%
Cc1nc(Nc2ncc(C(=O)Nc3c(C)cccc3Cl)s2)cc(N2CCN(CCCNC(=O)COc3ccc(C4CCC(=O)NC4=O)cc3)CC2)n1 (stereo not given)	48.9%
COc1ccc(-c2c(Nn3cnnn3)no[n+]2[O-])cc1	27.9%
COc1c(F)ccc(C(=O)Nc2ccc3nc(NC(=O)C4CCCN(S(=O)(=O)C5CC5)C4)sc3c2)c1F (stereo not given)	3.08% (active)
CC(C)CSc1nc(NCCc2c[nH]c3ccccc23)c(C#N)c(-c2ccc(F)cc2)n1	27.9%
COc1ccc2c(c1)c(-c1cc3nc(-c4cn(C)c5ncc(Br)cc45)cc(N)n3n1)cn2C	-43.6% (active)
